Experimental data from PubChem BioAssay (Tox21).
Values joined by “and” are separate entries in the source; they are usually repeats but may differ in a detail not shown here. Equal values may be shown once. Inconclusive results are not listed. A call without a number means that no potency is given here. Some compounds were tested as several samples or in several runs, with calls that do not always agree. Active and inactive are the calls of the source. Unless noted, calls come from the whole dose curve; as a rule, active = well fitted curve in the direction sought with a large enough effect in the repeat runs; inconclusive = weak or mixed curves; inactive = no such curve, though single readings can be large; an effect the other way counts as inactive or inconclusive.

Experiments:
[1] = qHTS assay to identify small molecule agonists of the estrogen receptor alpha (ER-alpha) signaling pathway in the presence of an antagonist - cell viability counter screen (AID 1259386);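 note: series mostly up to about 92 µM; cells exposed to compounds for 22 h at 37 °C before the viability read; nearly all actives have a fitted effect of over 30% in size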
In short: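 Using estrogen-depleted VM7Luc4E2 cells, the 15-concentration compound series was applied together with 10.0nM ICI-182,780 and incubated 22hr at 37C/5% CO2. Cell viability was then scored by CellTiter-Fluor.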

[2] = molecular target: Progesterone receptor (Homo sapiens) (UniProt P06401); experiment: qHTS assay to identify small molecule agonists of the progesterone receptor (PR) signaling pathway (AID 1346784; calls by dose curve; note: nearly all actives have a fitted effect of over 30% in size; note: potency is the fitted concentration of half-maximal effect)
Progesterone receptor (Homo sapiens), sequence (P06401 whole entry, looked up): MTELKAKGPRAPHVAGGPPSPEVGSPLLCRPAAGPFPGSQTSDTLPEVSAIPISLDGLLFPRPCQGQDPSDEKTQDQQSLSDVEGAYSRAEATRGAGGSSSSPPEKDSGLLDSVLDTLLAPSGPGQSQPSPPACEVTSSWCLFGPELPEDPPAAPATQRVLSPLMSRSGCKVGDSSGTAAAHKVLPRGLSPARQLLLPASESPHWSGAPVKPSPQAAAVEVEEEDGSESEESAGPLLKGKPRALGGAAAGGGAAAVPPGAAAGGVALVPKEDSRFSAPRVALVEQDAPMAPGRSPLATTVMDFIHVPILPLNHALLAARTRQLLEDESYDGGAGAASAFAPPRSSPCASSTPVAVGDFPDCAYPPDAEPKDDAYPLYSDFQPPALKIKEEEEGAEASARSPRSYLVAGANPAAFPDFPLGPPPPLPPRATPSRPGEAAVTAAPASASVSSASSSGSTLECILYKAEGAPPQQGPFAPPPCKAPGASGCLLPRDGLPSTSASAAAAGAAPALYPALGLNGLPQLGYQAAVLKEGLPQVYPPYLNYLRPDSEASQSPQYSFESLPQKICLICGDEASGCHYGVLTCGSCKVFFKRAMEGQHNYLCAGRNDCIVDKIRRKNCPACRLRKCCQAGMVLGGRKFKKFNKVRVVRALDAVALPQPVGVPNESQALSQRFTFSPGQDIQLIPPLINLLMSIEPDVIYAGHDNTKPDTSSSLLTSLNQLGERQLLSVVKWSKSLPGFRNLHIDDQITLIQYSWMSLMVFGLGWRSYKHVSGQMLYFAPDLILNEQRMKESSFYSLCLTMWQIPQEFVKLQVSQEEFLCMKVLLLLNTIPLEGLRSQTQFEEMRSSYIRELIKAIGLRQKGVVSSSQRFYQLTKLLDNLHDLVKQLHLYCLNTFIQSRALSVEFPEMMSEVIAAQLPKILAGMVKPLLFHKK
In short: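 Seed PR-UAS-bla HEK 293T cells (2% charcoal-stripped FBS), incubate 6 hr at 37C; add compounds in DMSO, 16 hr at 37C; add LiveBLAzer B/G substrate, 2 hr RT; read fluorescence intensity.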

[3] = molecular target: Progesterone receptor (Homo sapiens) (UniProt P06401); experiment: qHTS assay to identify small molecule antagonists of the progesterone receptor (PR) signaling pathway (AID 1346795; active = well fitted inhibition curve with a large enough effect in the signal ratio in the repeat runs, not every such curve was filed as active; the % refers to the signal ratio)
In short: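 Screening used a GripTite HEK293T line with PR-responsive UAS-beta-lactamase. Cells were challenged with compound in the presence of 1 nM R5020 final for 16 hr at 37C; B/G FRET substrate, 2 hr room temperature, fluorescence.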

[4] = qHTS assay to identify small molecule antagonists of the progesterone receptor (PR) signaling pathway - cell viability counter screen (AID 1346798); note: series mostly up to about 92 µM; nearly all actives have a fitted effect of over 50% in size
In short: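 Measures cytotoxicity in parallel with the PR antagonist reporter read: HEK293T PR-UAS-bla cells get compound and R5020 for 16 hr, and remaining viable cells are quantified by CellTiter-Glo luminescence.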

[5] = qHTS assay to identify small molecule agonists of the progesterone receptor (PR) signaling pathway - cell viability counter screen (AID 1346799; calls by dose curve; note: nearly all actives have a fitted effect of over 45% in size)
In short: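 Using the same plates as the PR reporter screen, HEK293T PR-UAS-bla cells received compounds for 16 hr at 37C and were then lysed with CellTiter-Glo; luminescence was read 30 min later at room temperature.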

[6] = qHTS assay to identify small molecule antagonists of the TGF-beta/Smad signaling pathway - cell viability counter screen (AID 1346824); note: nearly all actives have a fitted effect of over 50% in size
In short: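 SBE-bla HEK 293T cells, incubated overnight, then compound plus 0.25 ng/mL TGF-beta1 (stock added) for 5 hr at 37 C. Viability was read in the same wells by CellTiter-Glo luminescence after 30 min at room temperature.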

[7] = qHTS assay to identify small molecule agonists of the TGF-beta/Smad signaling pathway - cell viability counter screen (AID 1346829); note: top concentration of the series differs between compounds; nearly all actives have a fitted effect of over 45% in size
In short: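 After overnight seating at 37 C and 5% CO2, reporter cells got compounds for 5 hr and FRET substrate for 2 hr; cell viability then came from CellTiter-Glo luminescence.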

[8] = qHTS assay to identify small molecule agonists of the TGF-beta/Smad signaling pathway (AID 1346859; active = well fitted activation curve with a large enough effect in the signal ratio in the repeat runs, not every such curve was filed as active; the % refers to the signal ratio; note: series mostly up to about 77 µM)
In short: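 Beta-lactamase reporter activity downstream of Smad binding elements was measured in stably transfected HEK 293T cells; compounds were incubated for 5 hr, substrate for 2 hr at room temperature.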

[9] = molecular target: Thyrotropin-releasing hormone receptor (Homo sapiens) (UniProt P34981); experiment: qHTS assay to identify small molecule antagonists of the thyrotropin-releasing hormone receptor (TRHR) signaling pathway (AID 1346877; active = well fitted inhibition curve with a large enough effect in the repeat runs, not every such curve was filed as active; note: series mostly up to about 51 µM)
Thyrotropin-releasing hormone receptor (Homo sapiens), sequence (P34981 whole entry, looked up): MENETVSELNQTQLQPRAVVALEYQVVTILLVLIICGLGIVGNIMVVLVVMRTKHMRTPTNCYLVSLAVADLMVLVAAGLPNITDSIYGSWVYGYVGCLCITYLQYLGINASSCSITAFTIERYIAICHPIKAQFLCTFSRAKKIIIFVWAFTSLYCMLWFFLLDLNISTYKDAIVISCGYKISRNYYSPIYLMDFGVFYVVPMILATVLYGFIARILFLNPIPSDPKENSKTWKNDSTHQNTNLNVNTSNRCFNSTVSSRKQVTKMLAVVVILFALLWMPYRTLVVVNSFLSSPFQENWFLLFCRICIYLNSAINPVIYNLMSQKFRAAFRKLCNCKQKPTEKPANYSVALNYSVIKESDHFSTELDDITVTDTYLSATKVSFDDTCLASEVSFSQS
In short: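 Calcium signal in dye-loaded TRHR/HEK293 cells; compounds added 5 min before TRH (1 nM final); fluorescence monitored 3 min at 1 s steps.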

[10] = molecular target: Thyrotropin-releasing hormone receptor (Homo sapiens) (UniProt P34981); experiment: qHTS assay to identify small molecule agonists of the thyrotropin-releasing hormone receptor (TRHR) signaling pathway (AID 1346891; calls by dose curve;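 note: HEK293 cells expressing TRHR with calcium dye readout; series mostly up to about 58 µM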)
In short: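 Overnight-plated (18 h, 37 °C, 5% CO2) TRHR-Hek293 cells; 2 h calcium dye at 37 °C; compound in DMSO; 3-min kinetic fluorescence read.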

[11] = Human pregnane X receptor (PXR) small molecule agonists, qHTS cell viability counter screen (AID 1346977); note: nearly all actives have a fitted effect of over 50% in size
In short: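 After a 5hr pre-incubation, PXR-Luc HepG2 cells received compounds plus positive control in DMSO and were kept 24hr at 37C. Cell viability was quantified by fluorescence from CellTiter-Fluor added for the final hour.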

[12] = Caspase-3/7 induction in HepG2 cells by small molecules, qHTS assay (AID 1346978); note: nearly all actives have a fitted effect of over 15% in size
In short: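 Wild-type HepG2 cells, 2,000/well, settled 5 hr at 37 C and 5% CO2, then compound-treated for 17 hr; caspase-3/7 activity read by luminescent Caspase-Glo 3/7 after 30 min at room temperature.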

[13] = Caspase-3/7 induction in CHO-K1 cells by small molecules, qHTS cell viability counter screen (AID 1346979); note: nearly all actives have a fitted effect of over 35% in size
In short: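 Multiplexed with Caspase-Glo 3/7 in CHO-K1 cells, this counter screen added CellTiter-Fluor after 16hr of compound exposure and recorded fluorescence 1hr later.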

[14] = Caspase-3/7 induction in CHO-K1 cells by small molecules, qHTS assay (AID 1346980); note: nearly all actives have a fitted effect of over 15% in size
In short: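 Wild-type CHO-K1 cells exposed to compounds for 17hr at 37 C, 5% CO2. Caspase-3/7 activity then measured by Caspase-Glo 3/7 luminescence after 30min at room temperature.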

[15] = Caspase-3/7 induction in HepG2 cells by small molecules, qHTS cell viability counter screen (AID 1346981); note: series mostly up to about 92 µM; nearly all actives have a fitted effect of over 30% in size
In short: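 After a 5-hr attachment period at 37 C and 5% CO2, wild-type HepG2 cells received compounds in DMSO. Sixteen hours later CellTiter-Fluor was dispensed and the fluorescent signal quantified after a further hour.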

[16] = molecular target: Nuclear receptor subfamily 1 group I member 2 (Homo sapiens) (UniProt O75469); experiment: Human pregnane X receptor (PXR) small molecule agonists, qHTS assay (AID 1346982); note: nearly all actives have a fitted effect of over 35% in size; note: potency is the fitted concentration of half-maximal effect
Nuclear receptor subfamily 1 group I member 2 (Homo sapiens), sequence (O75469 whole entry, looked up): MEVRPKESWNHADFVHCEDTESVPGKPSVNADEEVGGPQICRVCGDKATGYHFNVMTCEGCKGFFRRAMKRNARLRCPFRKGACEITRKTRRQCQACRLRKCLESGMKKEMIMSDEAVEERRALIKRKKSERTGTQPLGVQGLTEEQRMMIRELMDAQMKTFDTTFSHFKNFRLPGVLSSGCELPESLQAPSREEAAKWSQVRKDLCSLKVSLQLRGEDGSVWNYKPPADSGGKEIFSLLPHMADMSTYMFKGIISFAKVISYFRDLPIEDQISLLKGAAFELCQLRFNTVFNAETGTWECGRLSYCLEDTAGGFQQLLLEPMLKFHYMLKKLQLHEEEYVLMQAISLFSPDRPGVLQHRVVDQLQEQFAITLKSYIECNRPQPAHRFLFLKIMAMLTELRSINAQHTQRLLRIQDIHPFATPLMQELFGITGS
In short: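 Tox21 qHTS; PXR-Luc HepG2; compounds pinned from DMSO; 24 hr, 37 C; ONE-Glo luciferase detection, 30 min room temperature.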

[17] = molecular target: Nuclear receptor subfamily 1 group I member 2 (Rattus norvegicus) (UniProt Q9R1A7); experiment: Rat pregnane X receptor (rPXR) activation by small molecules, qHTS assay (AID 1346983); details: rPXR luciferase reporter cells, One-Glo luminescence, 24 h; stronger effect = higher value; note: nearly all actives have a fitted effect of over 20% in size
Nuclear receptor subfamily 1 group I member 2 (Rattus norvegicus), sequence (Q9R1A7 whole entry, looked up): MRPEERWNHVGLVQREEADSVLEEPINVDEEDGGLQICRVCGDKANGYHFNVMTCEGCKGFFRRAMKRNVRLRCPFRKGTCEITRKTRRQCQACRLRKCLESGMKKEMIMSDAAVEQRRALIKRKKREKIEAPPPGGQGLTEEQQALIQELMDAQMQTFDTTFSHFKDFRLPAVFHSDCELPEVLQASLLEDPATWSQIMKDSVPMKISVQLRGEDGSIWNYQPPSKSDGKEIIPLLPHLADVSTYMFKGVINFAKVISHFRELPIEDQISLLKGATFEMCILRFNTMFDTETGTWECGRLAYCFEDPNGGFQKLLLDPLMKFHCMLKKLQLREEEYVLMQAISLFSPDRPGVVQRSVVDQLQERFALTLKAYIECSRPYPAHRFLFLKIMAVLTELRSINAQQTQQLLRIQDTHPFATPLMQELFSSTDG
In short: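 Cell-based rPXR activation assay: rPXR cells, 2,000 per well, rested 5hr at 37 C, then exposed to compounds in DMSO for 24 hr at 37 C. Luciferase activity read by One-Glo luminescence after 30 min at room temperature.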

[18] = molecular target: Nuclear receptor subfamily 1 group I member 2 (Homo sapiens) (UniProt O75469); experiment: CYP3A4 induction through human pregnane X receptor (PXR) by small molecules, qHTS assay (AID 1346984); note: nearly all actives have a fitted effect of over 40% in size
In short: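 Cells (DPX-2; HepG2 with PXR element plus CYP3A4-promoter luciferase) settled 5hr, then were treated 24hr at 37C. A 3hr, 3uM-final Luciferin-IPA step preceded luminescence measurement with One-Glo.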

[19] = molecular target: Nuclear receptor subfamily 1 group I member 2 (Homo sapiens) (UniProt O75469); experiment: Human pregnane X receptor (PXR) activation by small molecules, qHTS assay (AID 1346985); note: nearly all actives have a fitted effect of over 40% in size
In short: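 DPX-2 cells (HepG2 co-transfected with a PXR response element and a CYP3A4-promoter luciferase construct) were seeded at 2,000 per well, rested 5 hr at 37C, then exposed to DMSO-dissolved compounds for 24 hr. Activation was read as luciferase luminescence.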

[20] = molecular target: Acetylcholinesterase (Homo sapiens) (UniProt P22303); experiment: Acetylcholinesterase (AChE) small molecule antagonists: colormetric cell-based qHTS assay (AID 1347395; calls by dose curve; note: nearly all actives have a fitted effect of over 30% in size)
Acetylcholinesterase (Homo sapiens), sequence (P22303 whole entry, looked up): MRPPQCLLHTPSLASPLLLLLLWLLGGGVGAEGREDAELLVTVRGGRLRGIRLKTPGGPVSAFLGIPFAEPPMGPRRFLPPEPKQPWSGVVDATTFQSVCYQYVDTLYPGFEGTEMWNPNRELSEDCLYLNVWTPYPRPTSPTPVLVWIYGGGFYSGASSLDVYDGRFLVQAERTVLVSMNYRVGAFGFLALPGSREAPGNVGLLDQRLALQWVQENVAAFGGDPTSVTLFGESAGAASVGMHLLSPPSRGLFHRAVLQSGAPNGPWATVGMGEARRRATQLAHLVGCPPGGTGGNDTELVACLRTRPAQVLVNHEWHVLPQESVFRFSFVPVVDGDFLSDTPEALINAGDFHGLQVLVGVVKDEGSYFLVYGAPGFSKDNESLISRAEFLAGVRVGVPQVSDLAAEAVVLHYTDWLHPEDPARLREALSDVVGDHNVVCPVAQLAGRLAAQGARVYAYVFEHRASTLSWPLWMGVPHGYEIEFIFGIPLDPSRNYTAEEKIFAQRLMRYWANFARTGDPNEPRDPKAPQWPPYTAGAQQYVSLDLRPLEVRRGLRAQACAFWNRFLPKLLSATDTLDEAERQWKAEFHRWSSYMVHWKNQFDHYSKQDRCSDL
In short: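 In this cell-based qHTS, attached SH-SY5Y cells were treated with test chemicals for 30 min, after which acetylthiocholine hydrolysis was followed by DTNB colour development over 90 min at 37 C.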

Row | Structure (SMILES) | Potency [1] | Potency [2] | Potency [3] | Potency [4] | Potency [5] | Potency [6] | Potency [7] | Potency [8] | Potency [9] | Potency [10] | Potency [11] | Potency [12] | Potency [13] | Potency [14] | Potency [15] | Potency [16] | max activation [17] | outcome [18] | Potency [19] | Potency [20]
1 | O=C(O)C(Cl)(Cl)Cl | inactive | inactive | inactive | inactive | inactive | inactive | inactive | inactive | inactive | inactive | inactive | inactive | inactive | inactive | inactive | inactive | -1.14% (inactive) | inactive | inactive | inactive
2 | Oc1ccccc1-c1ccccc1 | inactive | inactive | inactive | inactive | inactive | inactive | inactive | inactive | inactive | inactive | inactive | inactive | inactive | inactive | inactive | inactive and 31.4 µM (active) | -1.27% (inactive) | inactive | inactive | inactive
3 | O=C(O)CC(O)(CC(=O)O)C(=O)O | inactive | inactive and 87.8 nM (active) | inactive | inactive | inactive | inactive | inactive | inactive | inactive | inactive | inactive | inactive | inactive | inactive | inactive |  |  |  |  | 
4 | CCCC[N+]1(C)CCCC1 | inactive | inactive | inactive | inactive | inactive | inactive | inactive | inactive |  |  | inactive | inactive | inactive | inactive | inactive | inactive |  |  |  | 
5 | O=c1[nH]c(=O)n(Cl)c(=O)n1Cl | inactive | inactive | inactive | inactive | inactive | inactive | inactive | inactive | inactive | inactive | inactive | inactive | inactive | inactive | inactive | inactive | 0.0078% (inactive) | inactive | inactive | inactive
6 | COCC(=O)N(c1c(C)cccc1C)C(C)C(=O)OC (configuration not stated) | inactive | inactive | inactive | inactive | inactive | inactive | inactive | inactive | inactive | inactive | inactive | inactive | inactive | inactive | inactive | inactive | 0.174% (inactive) |  |  | inactive
